“And” between values parts separate entries of the source, which are not always exact repeats. Identical values can stand only once. Among all 190,000 compounds or so, about 810 (0.43%) were called active. The full list was thinned out, with actives kept by preference. Unmarked numbers belong to inactive results. No stated cut-off is given here; in the data, active means inhibition above about 50%; inactive means the rest.
The compounds below were run against Mannose-6-phosphate isomerase (Homo sapiens) (UniProt P34949) (assay: MPI enzyme activity inhibition – biochemical, fluorescence intensity, coupled assay, primary screen (AID 1209;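 further: plate controls were DMSO vehicle for no effect and wells lacking substrate for full effect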)). Details: purified PMI enzyme, at 20 µM, hits give high values.
Mannose-6-phosphate isomerase (Homo sapiens), sequence (P34949 whole entry, looked up): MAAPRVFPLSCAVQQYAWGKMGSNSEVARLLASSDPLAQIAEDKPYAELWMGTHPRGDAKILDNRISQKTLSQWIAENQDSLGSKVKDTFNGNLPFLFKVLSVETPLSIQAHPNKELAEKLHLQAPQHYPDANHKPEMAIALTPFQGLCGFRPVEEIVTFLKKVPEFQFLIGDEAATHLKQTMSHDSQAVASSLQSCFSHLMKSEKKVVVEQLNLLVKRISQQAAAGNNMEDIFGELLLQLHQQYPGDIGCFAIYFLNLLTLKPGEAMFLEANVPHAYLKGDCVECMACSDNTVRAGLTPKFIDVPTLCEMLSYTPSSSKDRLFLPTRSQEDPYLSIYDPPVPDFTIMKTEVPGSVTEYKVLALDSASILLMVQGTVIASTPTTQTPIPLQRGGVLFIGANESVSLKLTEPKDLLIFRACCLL

SMILES	inhibition
O=C(CSCc1ccc(Br)cc1)N=Nc1c(O)[nH]c2ccccc12	4.5%
Cc1ccc(/C=N/NC(=O)CN2CCN(S(=O)(=O)c3ccc(Br)cc3)CC2)s1	4.9%
CCOC(=O)c1sc(=S)n2c1[nH]c(=O)c1ccc(C(=O)OC)cc12	68.6% (active)
O=C(Nc1ccnc(-c2cccnc2)n1)c1ccc(F)cc1	5%
CC12c3ccccc3C(c3ccccc31)C1C(=O)N(Cc3cccnc3)C(=O)[C@H]12 (some centres undefined)	4.1%
O=C(COC(=O)C(Cc1ccccc1)NC(=O)c1ccc(Cl)cc1)c1ccc(Cl)cc1 (centres undefined)	111% (active)
c1ccc(N2CCN(c3c4c(nc5ncnn35)CCC4)CC2)cc1	68.8% (active)
Cc1ccc(C2=[N+]([O-])C3(CCCCC/C3=N\NC(N)=O)N(O)C2(C)C)o1 (centres undefined)	-4.7%
C[C@H]1CC[C@H]2C(=O)N3[C@H](c4cccc(N5CCCC5=O)c4)[C@@H](C)CC[C@H]3C(=O)N2[C@@H]1c1cccc(N2CCCC2=O)c1	-17.4%
OC1(c2ccc3ccccc3c2)CCN(Cc2ccccc2)C1 (centres undefined)	-11.8%
CCNc1nc(N2CCOCC2)nc(N(c2ccccc2)c2ccccc2)n1	13%
Cc1c(Nc2cc(N3CCCC(C)C3)c3nonc3c2[N+](=O)[O-])c(=O)n(-c2ccccc2)n1C (centres undefined)	45.8%
COc1ccccc1-n1c(-c2ccc(NS(C)(=O)=O)cc2)n[nH]c1=S	-0.6%
FC(F)(F)c1cnc(/C=C/Nc2ccccc2Cl)c(Cl)c1	12.3%
O=C1c2ccccc2C(=O)N1CCSc1n[nH]c(=S)s1	-5.1%
O=S(=O)(Nc1cccnc1)c1ccc(Cl)c(C(F)(F)F)c1	6%
COCCN(CCOC)S(=O)(=O)c1ccc(C(=O)Nc2sc3c(c2C(N)=O)CCCCC3)cc1	3.2%
O=S(=O)(c1ccc(NC(=S)NCc2ccco2)cc1)N1CCCC1	8.9%
O=[N+]([O-])c1cc2c(cc1C=Nc1ccccc1)OCO2	55.1% (active)
Cc1ccc(NC(=O)CSc2nnc(C)n2-c2ccccc2)cc1	-1.7%
Cc1nn(C)c(C)c1CS(=O)(=O)c1ccccc1	-8.9%
CCS(=O)(=O)c1ccc2oc(Nc3ccc(C(C)C)cc3)nc2c1	63.4% (active)
COC(=O)c1ccc2nc(C)c(C)nc2c1	-5.7%

SMILES	inhibition
COc1cccc2c1C(=O)c1ccc3ccccc3c1C2=O	-43.2%
CCn1c(N)c(C(=O)NCC2CCCO2)sc1=S (centres undefined)	70.4% (active)
Cc1ccc(C(=O)c2c(C)oc3c2C(=O)C(=O)c2ccccc2-3)cc1	73.3% (active)
Cc1ccc(C(=O)N/N=C/c2ccc(-c3ccccc3[N+](=O)[O-])o2)cn1	52.2% (active)
O=C(CCN1CCOCC1)c1ccc(Br)cc1	60.4% (active)
CC(C)=C1C2CCC1C1C(=O)N(c3nccs3)C(=O)C21 (centres undefined)	-3.3%
O=C(NNC(=O)c1sccc1-n1cccc1)c1ccc(F)cc1	0.7%
C=CCc1ccccc1OCCOc1ccc([N+](=O)[O-])cc1/C=N/NC(N)=O	3.8%
O=C(Nc1ccccc1NC(=O)NC1CCCCC1)NC1CCCCC1	6%
CC(NC(=O)c1ccc2c(c1)OCCO2)C(=O)O (centres undefined)	-5.6%
CC(C)NC(=O)COc1nncc2ccccc12	15.9%
COc1ccc(/C=N/NC(=O)CCN2CCN(c3ccccc3)CC2)c(OC)c1OC	-3.2%
CCC(C)/C(C)=N/NC(=O)c1ccc(COc2ccc(Cl)c(C)c2)cc1 (centres undefined)	13.9%
Cc1c(Br)c([N+](=O)[O-])nn1CC(=O)NCc1ccccc1	1.2%
Nc1ccc2nc[nH]c2c1	-17.5%
O=[N+]([O-])c1cccc(-c2nc3ccc([N+](=O)[O-])cc3[nH]2)c1	-13.7%
O=C(CSc1nc2c(sc3ccccc32)c(=O)n1CCCN1CCCC1)NCC1CCCO1 (centres undefined)	-1%
CCOC(=O)c1ccccc1N/C=C1\CCCCC1=O	-4.9%
O=C(CCc1nnc(C2CCCCC2)o1)NCc1ccc(F)c(F)c1	-5.7%
COc1ccccc1C1C(C(C)=O)=C(O)C(=O)N1CCc1ccccc1 (centres undefined)	4.1%
Cn1c(SCC(=O)N2CCN(c3ccccc3)CC2)nnc1-c1ccco1	4.2%
CCOC(=O)c1sc(NC(=O)c2cc(-c3ccccc3)nc3ccccc23)c(C#N)c1C	79% (active)
O=C(Cc1csc(NC(=O)c2ccccc2)n1)NO	67.6% (active)

SMILES	inhibition
COc1cc(C2CC(=O)N3CN(Cc4ccccc4)CSC3=C2C#N)ccc1OCc1ccccc1 (centres undefined)	45.4%
CCOC(=O)c1sc(NC(=O)CSc2n[nH]c(-c3ccncc3)n2)c(C#N)c1C	-4.9%
N#Cc1c(NCCCO)nc(-c2ccccc2)c2c1CCCC2	13.8%
COC(=O)C1=C(C)N(Cc2ccco2)C(=O)/C1=C\c1ccc(N(C)C)cc1	63.9% (active)
COc1ccc(C(=O)CNc2ccc3ccccc3c2)cc1	76.9% (active)
CN(C(=S)Nc1cccnc1)c1ccc(O)cc1	59.2% (active)
COC(=O)c1ccc(CN(C)S(=O)(=O)c2ccc(C)cc2)o1	-1.6%
CC1(C)CC(=O)C(C2=NC(C)(C)Cc3ccccc32)=C(O)C1	-4%
CCN1CCN(CCCNC(=O)C(=O)c2c(C)[nH]c3ccccc23)CC1	-6.7%
COc1ccc2c(c1)CCc1sc(NC(=O)c3ccco3)nc1-2	31.4%
COC(=O)c1ccc(-n2c(C)cc(C(=O)COC(=O)CC3Sc4ccccc4NC3=O)c2C)cc1 (centres undefined)	3.1%
CCC(=O)NC(=S)Nc1ccc(NC(=O)COc2ccc(Cl)c(C)c2)cc1	62.3% (active)
CCOc1cc(/C=C2\C(=O)N(Cc3ccco3)C(C)=C2C(=O)OC)ccc1O	27.7%
CCOC(=O)c1c(NCc2ccccc2)n[nH]c1C	13.3%
Cc1c(OCC(F)(F)F)ccnc1CS(=O)c1nc2ccccc2[nH]1 (centres undefined)	30.6% and 46.2%
O=[N+]([O-])c1cc(S(=O)(=O)N2CCCC2)ccc1NCCc1ccccc1	4.4%
O=C(C1CCCN(CCCc2ccccc2)C1)N1CCCCCC1 (centres undefined)	-9.9%
O=C(NC(NC(=O)c1ccccc1)c1ccccc1)c1ccccc1	-8.6%
O=[N+]([O-])c1cccc(N=Cc2sc3ccccc3c2O)c1	13.3%
CCN(CC)Cc1cc(NC2=NS(=O)(=O)c3ccccc32)ccc1OC(=O)c1ccccc1	-5.8%
Cc1ccc(/C=C(/C#N)C(=O)NC(=O)Oc2ccccc2)cc1	4.9%
CC(=O)Nc1ccc(N(C(=O)Cn2nnc3ccccc32)C(C(=O)NC2CCCC2)c2ccc(O)c(O)c2)cc1 (centres undefined)	61.2% (active)
Cc1ccc(S(=O)(=O)c2ccc(C)cc2)cc1	-0.6%
